Drawing on PubChem BioAssay (NCATS), this text covers outcome for 19 compounds.

Records with an inconclusive call do not appear. Active and inactive are the calls of the source. The call rests on the fitted dose curve; in most records, active means well fitted inhibition curve with a large enough effect; inconclusive means small, poorly fitted or top-dose-only effect; inactive means flat fitted curve, though single readings scatter.

The test deals with HACAT. Description: qHTS assay to identify novel small-molecules to repurpose for Merkel cell carcinoma treatment (AID 1296009). Further: nearly all actives have a fitted effect of over 60% in size. Particulars: MCC and control cell lines, CellTiter-Glo viability, 72 h; at 44.8 µM (top of the series) unless noted. Put shortly: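 CellTiter-Glo luminescence after 72 hr compound exposure at 37 degree celsius gave cell viability. Libraries NPC and MIPE were run as 8- and 11-point dose responses; RLUs normalized to DMSO (negative) and no-cell (cytotoxicity) controls.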
(qHTS replaces the single test concentration by a dilution series.)
On to `S=C(c1ccc(-c2ccc(Cl)c(Cl)c2)o1)N1CCCCC1`, for which the compound was called inactive.
As for `CC(CCC1(O)OC2CC3C4CC=C5C[C@@H](O[C@@H]6O[C@H](CO)[C@@H](O[C@@H]7O[C@@H](C)[C@H](O)[C@@H](O)[C@H]7O)[C@H](O)[C@H]6O[C@@H]6O[C@@H](C)[C@H](O)[C@@H](O)[C@H]6O)CC[C@]5(C)C4CC[C@]3(C)[C@@]2(O)[C@@H]1C)CO[C@@H]1O[C@H](CO)[C@@H](O)[C@H](O)[C@H]1O` (some centres undefined), the entry is “inactive [at 9.27 µM]”; as for `Cc1ccc(N2CCN(S(=O)(=O)N3CCCCC3)CC2)c(C)c1`, “inactive”.
On to `O=C(Nc1ncc([N+](=O)[O-])s1)c1ccccc1O`, for which the result was inactive.
As for `O=C(NCc1cccs1)c1cc2nc(-c3ccco3)cc(C(F)(F)Cl)n2n1`, the entry is “inactive”; as for `COc1ccc(-n2c(SCCCN3C(=O)c4cccc5cccc(c45)C3=O)nnc2-c2ccncc2)cc1`, “inactive”.
In the case of `O=C(Nc1ccc(C(F)(F)F)cn1)N1CCN(c2ncccc2C(F)(F)F)CC1`, the result was inactive.
As for `C=C1C(=O)OC2C1CCC1(C)C(O)CC=C(C)C21` (centres undefined), the entry is “inactive”; as for `Cc1ccnc(NC(=O)C(C)c2cccc(C(=O)c3ccccc3)c2)c1` (centres undefined), “inactive”.
As for `Cc1nc(C#Cc2ccnc(Cl)c2)c(C)n1-c1ccc(OC(F)(F)F)cc1`, the compound was called inactive.
As for `C=C1C(=O)O[C@@H]2C=C(COC(C)=O)CC/C=C(\CO)CC[C@@H]12`, the entry is “inactive”; as for `Cc1ccc(-c2cn3c4c(sc3n2)CCCC4)cc1`, “inactive”.
As for `C=C1C(=O)OC2C1CCC1(C)C(O)CCC(=C)C21` (centres undefined), the entry is “inactive”.
On to `C=CCc1ccc(OC(C)Cc2ccc(OC)c(OC)c2)c(OC)c1` (centres undefined), for which the outcome was inactive.
Regarding `C=CC(=O)N1CCCN(c2cc(NCCC(=O)O)nc(-c3ccccn3)n2)CC1`, the compound was classed as inactive.
As for `CC1(C)CC[C@]2(C(=O)O[C@@H]3O[C@H](CO)[C@@H](O)[C@H](O)[C@H]3O)CC[C@]3(C)C(=CCC4[C@@]5(C)CC[C@H](O[C@@H]6O[C@H](C(=O)O)[C@H](O)[C@H](O)[C@H]6O)C(C)(C)C5CC[C@]43C)[C@@H]2C1` (some centres undefined), the entry is “inactive [at 17.4 µM]”; as for `CC(=O)OC1CC2(C)C(CCC(C)C23Cc2c(O)cc(CO)c(C=O)c2O3)C(C)(C)C1O` (centres undefined), “inactive [at 17.4 µM]”.
As for `O=C(Nc1cnc(Cl)nc1)c1ccc(F)c(F)c1`, the entry is “inactive”; as for `Fc1ccc(-c2cncc(CN3CCN(c4cccc5c4OCCO5)CC3)c2)cc1`, “inactive”.
